# Source: patent publication US20230313203, “FLUOROARABINO NUCLEIC ACID (FANA) […] THAT BIND SARS-2 RECEPTOR BINDING DOMAIN AND BLOCK BINDING TO THE ACE2 […] RECEPTOR” (University of Maryland, College Park, published 2023)
# Potency and affinity values are given separately.
# Target: SARS-CoV-2 spike receptor binding domain (Wuhan) (SARS-CoV-2, UniProt P0DTC2 P0DTC2:319-541)
# Assay: inhibition
# Conditions: XNA; first 20 nt DNA, rest FANA (SEQ ID NO 3)
sequence,measurement,value
AAAAGGTAGTGCTGAATTCGUCGAACUAAUCCGAAUUGAUGGCAUAAAAAGCAUGUUUAGUUCGCUAUCCAGUUGGCCU,binding signal,~3 fold weaker
